From PubChem BioAssay (Tox21)
Records with an inconclusive call do not appear. Where a call stands in place of a potency, no number is given. Active and inactive are the calls of the source. The call rests on the fitted dose curve; in most records, active means well fitted cell-killing curve with a large enough effect in the repeat runs; inconclusive means weak or mixed curves, or effect the other way; inactive means no such curve, though single readings can be large or run the other way.

experiment: qHTS assay to identify small molecule antagonists of the peroxisome proliferator-activated receptor gamma (PPARg) signaling pathway - cell viability counter screen (AID 743194); conditions: PPARg-bla HEK293H viability, CellTiter-Glo luminescence, 17 h, co-treated with 50 nM rosiglitazone; series mostly up to 62.6 µM; further: nearly all actives have a fitted effect of over 55% in size
Text: U.S. Tox21 Program National Center for Advancing Translational Sciences [NCATS] NIH Chemical Genomics Center [NCGC] U.S. Environmental Protection Agency [EPA] National Institutes of Environmental Health Sciences [NIEHS] National Toxicology Program [NTP] U.S. Food and Drug Administration [FDA] Tox21 Assay Overview: The peroxisome proliferator-activated receptors (PPARs) are lipid-activated transcription factors of the nuclear receptor superfamily with three distinct subtypes namely PPAR alpha, PPAR delta (also called PPAR beta) and PPAR gamma (PPARg). All these subtypes heterodimerize with Retinoid X receptor (RXR) and these heterodimers regulate transcription of various genes. PPAR-gamma receptor (glitazone receptor) is involved in the regulation of glucose and lipid metabolism. To identify the compounds that activate PPAR-gamma signaling, GeneBLAzer PPAR gamma UAS-bla HEK293H cell line (Invitrogen, Carlsbad, CA, USA) containing a beta-lactamase reporter gene under the control of an Upstream Activator Sequence (UAS) was used to screen the Tox21 compound library. The cytotoxicity of the Tox21 compound library against the PPARg-bla cell line was tested in parallel by measuring the cell viability using CellTiter-Glo assay in the same wells.
Tox21 Assay Protocol Summary: PPARg-bla cells were dispensed at 3000 cells/5uL/well in 1536-well black wall/clear bottom plates using a Multidrop Combi (Thermo Fisher Scientific, Waltham, MA) dispenser. After the assay plates were incubated at 37 C and 5% CO2 for 5 h, 23 nL of compounds dissolved in DMSO, positive controls or DMSO only was transferred to the assay plate by a Pintool station (Kalypsys, San Diego, CA), followed by addition of 1ul Rosiglitazone (50 nM, final concentration in the wells). The assay plates were incubated at 37 C for 17 h, and then 1 uL of LiveBLAzerTM B/G FRET substrate was added using a Bioraptr Flying Reagent Dispenser (FRD) workstation (Beckman Coulter, Indianapolis, IN, USA). The assay plates were incubated at room temperature for 1 h and fluorescence intensity was measured by an Envision plate reader (PerkinElmer, Shelton, CT). For cell viability readout that measures cytotoxicity, 4 ul/well of CellTiter-Glo reagent was added into the assay plates using a Flying Reagent Dispenser. After 30 min incubation at room temperature, the luminescence intensity in the plates was measured using a ViewLux plate reader (PerkinElmer).
Potency means the concentration at half of the fitted maximal effect.

SMILES	Potency
OC(CN1CCC(Cc2ccc(F)cc2)CC1)c1ccc(Cl)cc1 (stereo not given)	inactive
Cc1cc(C(=O)O)ccc1[N+](=O)[O-]	inactive
CCCCOC(=O)CCCCCCCC(=O)OCCCC	inactive
CCCCC(=O)OCC(=O)[C@H]1[C@H](C)C[C@H]2[C@@H]3C[C@H](F)C4=CC(=O)C=C[C@]4(C)[C@@]3(F)[C@@H](O)C[C@@]21C	inactive
CN(C)c1ccc(C(c2ccccc2)c2ccc(N(C)C)cc2)cc1	inactive
CCCCCCCCCCO[C@@H]1O[C@H](CO)[C@@H](O)[C@H](O)[C@H]1O	inactive
CCCCO	inactive
CCCCc1nc2cccnc2n1Cc1ccc(-c2ccccc2-c2nnn[nH]2)cc1	inactive
CCCn1cnc2c1c(=O)n(CCCCC(C)=O)c(=O)n2C	inactive
CCN(CC)c1ccc(C(=C2C=CC(=[N+](CC)CC)C=C2)c2cc(S(=O)(=O)O)ccc2S(=O)(=O)[O-])cc1	inactive
CC(C)=CCC/C(C)=C/CC/C(C)=C/CO	inactive
CCCCNc1ccc(C(=O)OCCOCCOCCOCCOCCOCCOCCOCCOCCOC)cc1	inactive
NC(=O)C(c1ccccc1)(c1ccccc1)[C@@H]1CCN(CCc2ccc3c(c2)CCO3)C1	inactive
CC(C)(COC(=O)c1ccccc1)COC(=O)c1ccccc1	inactive
COc1cc2nc(N(C)CCCNC(=O)C3CCCO3)nc(N)c2cc1OC (stereo not given)	inactive
C[C@@H]1C[C@H]2O[C@@]3(O[C@@H]2C(C)(C)O)[C@H](O)[C@@]2(C)[C@@H]4CC[C@H]5C(C)(C)[C@@H](O[C@@H]6OC[C@@H](O)[C@H](O)[C@H]6O)CC[C@@]56C[C@@]46CC[C@]2(C)[C@@H]13	inactive
CCO[Si](CCCCl)(OCC)OCC	inactive
Nc1ccccc1S(=O)(=O)c1ccccc1	inactive
C=C(C)C(=O)OCCOCC	inactive
C[C@H]1C[C@H]2[C@@H]3CCC4=CC(=O)C=C[C@]4(C)[C@@]3(Cl)[C@@H](O)C[C@]2(C)[C@@]1(O)C(=O)CO	inactive

SMILES	Potency
COc1cc(Cl)ccc1Oc1ccc(Cl)cc1Cl	inactive
COc1cc2nc(N3CCN(C(=O)C4COc5ccccc5O4)CC3)nc(N)c2cc1OC (stereo not given)	inactive
CCC(C)c1cc(C(C)(C)C)c(O)c(C(C)(C)C)c1 (stereo not given)	inactive
CCCNCC(O)COc1ccccc1C(=O)CCc1ccccc1 (stereo not given)	inactive
C=C1C(=C/C=C2\CCC[C@]3(C)[C@@H]([C@H](C)/C=C/[C@@H](O)C4CC4)CC[C@@H]23)C[C@@H](O)C[C@@H]1O	26.6 µM (active)
O=C(O)CC(=O)C(=O)O	inactive
CNC(=O)CN(CCN(CCN(CC(=O)[O-])CC(=O)NC)CC(=O)[O-])CC(=O)[O-].O.[Gd+3]	inactive
CC[N+]1(CC)CCC(=C(c2ccccc2)c2ccccc2)C1C (stereo not given)	inactive
O[C@@H](COc1cccc2ncccc12)CN1CCN(C2c3ccccc3[C@@H]3[C@H](c4ccccc42)C3(F)F)CC1 (stereo not given in full)	13.3 µM (active)
CNCCCN1c2ccccc2CCc2ccccc21	inactive
CCCCCCOC(=O)NC(=N)c1ccc(NCc2nc3cc(C(=O)N(CCC(=O)OCC)c4ccccn4)ccc3n2C)cc1	13.3 µM (active)
O=[N+]([O-])c1cccc(S(=O)(=O)O)c1	inactive
C=CCOc1ccccc1OCC(O)CNC(C)C (stereo not given)	inactive
O=C(c1ccc(F)cc1)C1CCN(CCn2c(=S)[nH]c3ccccc3c2=O)CC1	inactive
Clc1ccc(Cn2c(CN3CCCC3)nc3ccccc32)cc1	inactive
CN(C)CCN(Cc1ccc(Cl)cc1)c1ccccn1	inactive
CC(CC=O)c1ccccc1 (stereo not given)	inactive
O=C1OC(CN2CCOCC2)CN1/N=C/c1ccc([N+](=O)[O-])o1 (stereo not given)	inactive
OC[C@H]1O[C@@H](OCCc2ccc(O)cc2)[C@H](O)[C@@H](O)[C@@H]1O	inactive
C=CCOC(=O)CCC1CCCCC1	inactive
